Compounds without any hit were thinned out: in the full panel of roughly 83,000, 20% have a hit.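 The test compound was applied at a single concentration to cells in 96-well plates for 48 hours, and percent growth was recorded.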 The source made the active and inactive calls. Rule for the calls: active = growth percent below 10; inactive = the rest.
How the values were obtained:
Test in all cases: NCI-60 one-dose screen, 48 h (100 = growth as untreated, 0 = no growth, -100 = all killed)
Conditions in all cases: 10 µM unless noted
NCI-H226 lung = system: NCI-H226 lung
NCI-H322M lung = system: NCI-H322M lung
HOP-62 NSCLC = system: HOP-62 NSCLC
NCI-H460 lung = system: NCI-H460 lung
HOP-92 NSCLC = system: HOP-92 NSCLC
NCI-H522 lung = system: NCI-H522 lung
A549/ATCC NSCLC = system: A549/ATCC NSCLC
786-0 renal = system: 786-0 renal
COLO 205 colon = system: COLO 205 colon
DU-145 prostate = system: DU-145 prostate
K-562 leukemia = system: K-562 leukemia
MALME-3M melanoma = system: MALME-3M melanoma
MDA-MB-231 breast = system: MDA-MB-231 breast
RXF 393 renal = system: RXF 393 renal
SF-268 CNS = system: SF-268 CNS
SF-295 CNS = system: SF-295 CNS
SF-539 CNS = system: SF-539 CNS
M14 melanoma = system: M14 melanoma
UACC-257 melanoma = system: UACC-257 melanoma

Measured: growth

CSc1ccc(N(C)c2nc(C)nc3c2CCC3)cc1
active: HOP-62 NSCLC 2.72% | NCI-H460 lung 6.41% | HOP-92 NSCLC -17% | NCI-H522 lung -26.7% | A549/ATCC NSCLC 6.42% | COLO 205 colon -64.9% | DU-145 prostate 9.33% | K-562 leukemia 5.51% | SF-539 CNS -16.1% | M14 melanoma 5.22%
inactive: NCI-H226 lung 55.5% | NCI-H322M lung 57.4% | 786-0 renal 14.4% | MALME-3M melanoma 92.8% | MDA-MB-231 breast 10% | RXF 393 renal 44.7% | SF-268 CNS 26.9% | SF-295 CNS 14.3%

CC1(C)CC[C@]2(C(=O)NCCNCCN)CC[C@]3(C)C(=CC[C@@H]4[C@@]5(C)CCC(=O)C(C)(C)[C@@H]5CC[C@]43C)[C@@H]2C1
inactive: NCI-H226 lung 78.1% | NCI-H322M lung 81.1% | HOP-62 NSCLC 70.4% | HOP-92 NSCLC 39.7% | NCI-H522 lung 27.2% | A549/ATCC NSCLC 32.6% | 786-0 renal 78.3% | DU-145 prostate 32.5% | RXF 393 renal 50.1% | SF-268 CNS 72.7% | SF-295 CNS 96.7% | SF-539 CNS 76.5% | UACC-257 melanoma 92.8%
active: NCI-H460 lung -55.8% | COLO 205 colon -66.6% | K-562 leukemia -47.9% | MALME-3M melanoma -65% | MDA-MB-231 breast 6.83% | M14 melanoma -63.4%

O=C1c2cc3c(cc2-c2c1c1ccc(Cl)cc1c(=O)n2C[C@H](O)[C@@H](O)[C@H](O)CO)OCO3
inactive: NCI-H322M lung 12.6% | HOP-92 NSCLC 12.4% | K-562 leukemia 12%
active: HOP-62 NSCLC -43.1% | NCI-H460 lung 0.505% | NCI-H522 lung -59.5% | A549/ATCC NSCLC -75.8% | 786-0 renal 4.87% | COLO 205 colon -16.6% | DU-145 prostate 3.84% | MALME-3M melanoma -28.2% | MDA-MB-231 breast 6.7% | RXF 393 renal -47% | SF-268 CNS 7% | SF-295 CNS -5.74% | SF-539 CNS -39.8% | UACC-257 melanoma -49.4% | M14 melanoma 4.34%

C=C(C)[C@@H]1CC[C@]2(C)[C@H](CC[C@@H]3[C@H]4[C@H]5OC[C@@]4(CCC5(C)C)CC[C@]32C)[C@@]1(C)CCCN
active: NCI-H460 lung -28.6% | COLO 205 colon -58.2% | K-562 leukemia 3.82% | MALME-3M melanoma -48.5% | SF-295 CNS -4.38%
inactive: NCI-H322M lung 30.9% | HOP-92 NSCLC 50.9% | NCI-H522 lung 97.6% | A549/ATCC NSCLC 55.1% | 786-0 renal 49.1% | DU-145 prostate 66.2% | MDA-MB-231 breast 16.7% | RXF 393 renal 17.4% | SF-268 CNS 92.1% | SF-539 CNS 87% | UACC-257 melanoma 101% | M14 melanoma 25.8%

N#C/C(=C\c1ccc(-c2cccc(C(F)(F)F)c2)o1)c1nc(-c2ccco2)cs1
inactive: NCI-H226 lung 84.1% | NCI-H322M lung 89.2% | HOP-62 NSCLC 105% | NCI-H460 lung 94.4% | HOP-92 NSCLC 86.9% | NCI-H522 lung 90% | A549/ATCC NSCLC 104% | 786-0 renal 102% | COLO 205 colon 118% | DU-145 prostate 105% | K-562 leukemia 92.3% | MALME-3M melanoma 93.8% | MDA-MB-231 breast 78.9% | RXF 393 renal 107% | SF-268 CNS 99.8% | SF-295 CNS 94.2% | SF-539 CNS 91.4% | UACC-257 melanoma 105% | M14 melanoma 97.8%

N#C/C(=C\c1ccc(-c2ccc(Br)cc2)o1)c1nc(-c2cccs2)cs1
inactive: NCI-H226 lung 102% | NCI-H322M lung 97.8% | NCI-H460 lung 103% | HOP-92 NSCLC 91% | NCI-H522 lung 94.4% | A549/ATCC NSCLC 109% | 786-0 renal 100% | COLO 205 colon 125% | DU-145 prostate 100% | K-562 leukemia 97% | MALME-3M melanoma 101% | MDA-MB-231 breast 89.3% | RXF 393 renal 107% | SF-268 CNS 102% | SF-295 CNS 100% | SF-539 CNS 93.8% | UACC-257 melanoma 102% | M14 melanoma 95.8%

CCc1cccc(CC)c1NC(=O)c1sc2nc3c(cc2c1N)CCCC3
inactive: NCI-H322M lung 92.8% | NCI-H460 lung 91.1% | HOP-92 NSCLC 51.2% | NCI-H522 lung 41.9% | A549/ATCC NSCLC 69.7% | 786-0 renal 87.8% | COLO 205 colon 105% | DU-145 prostate 98.6% | K-562 leukemia 26.6% | MALME-3M melanoma 54.3% | MDA-MB-231 breast 79.5% | RXF 393 renal 81.6% | SF-268 CNS 82.6% | SF-295 CNS 45.7% | SF-539 CNS 74.5% | M14 melanoma 52%

O=c1c2sc3ncc(Br)cc3c2ncn1-c1cccc(Cl)c1
inactive: NCI-H226 lung 87.3% | NCI-H322M lung 48.2% | HOP-62 NSCLC 60.3% | HOP-92 NSCLC 72.7% | NCI-H522 lung 82.8% | A549/ATCC NSCLC 43% | 786-0 renal 89% | COLO 205 colon 86.3% | DU-145 prostate 53.3% | K-562 leukemia 81.9% | MALME-3M melanoma 52.5% | MDA-MB-231 breast 49.5% | RXF 393 renal 73.6% | SF-268 CNS 64.1% | SF-539 CNS 81.4% | UACC-257 melanoma 88.4% | M14 melanoma 76%

From PubChem BioAssay (NCI)
